MPTP inh = inhibitors of mitochondrial permeability transition pore | isolated mouse mitochondria, Ca2+ swelling absorbance, 30 min | AID 602449 | inhibition, % at 10 µM | 360,000 tested, 1.4% active;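 active means inhibition of 50% or more, scaled per plate between neutral and stimulator controls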
HSF1 activator = increases HSF-1 driven luciferase reporter signal. NIH3T3-HGL HSF-1 luciferase reporter, MG132, 8 h; 100% = twice DMSO control signal. AID 504408. activation, % at 9 µM. 300,000 tested, 1.7% active;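 active means mean replicate activation of at least 50% with a set share of replicates each reaching 50%; inconclusive means only one of those two conditions met; inactive means mean below 50% and too few replicates reaching it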
dFosB act = mouse delta FosB homodimer activation | P13346 | purified delta FosB, TAMRA-CDK5 oligo fluorescence polarization; percent of positive-control signal above neutral wells | activation, % at 25 µM | 340,000 tested, 0.99% active | AID 493131;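 active means mean activation above about 17%, with every replicate also reaching it, limit read from the data, passing the limit was not always enough; inconclusive means only one of the two conditions met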
Target sequence (P13346 whole entry, looked up): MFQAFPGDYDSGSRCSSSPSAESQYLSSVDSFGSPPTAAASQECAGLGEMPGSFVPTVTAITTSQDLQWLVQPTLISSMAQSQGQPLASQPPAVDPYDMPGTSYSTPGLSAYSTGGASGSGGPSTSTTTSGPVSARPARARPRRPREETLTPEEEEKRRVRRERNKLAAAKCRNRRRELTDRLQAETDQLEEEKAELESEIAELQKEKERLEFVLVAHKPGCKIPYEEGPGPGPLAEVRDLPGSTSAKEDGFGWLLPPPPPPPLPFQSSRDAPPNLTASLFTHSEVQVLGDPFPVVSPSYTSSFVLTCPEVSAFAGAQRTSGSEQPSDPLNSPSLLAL
HSF1 inh = HSF1 inhibition; 300,000 tested, 0.77% active; NIH3T3-HGL HSE-luciferase, MG132-induced, luminescence 8 h; active compounds read low; activity change, negative = inhibition, % at 7.5 µM (by protocol);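 active means more than half of replicate wells show activity change below -50%, luminescence cut by over half; inconclusive means some wells, but at most half, below -50%; inactive means no replicate well below -50%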;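 further: luciferase reports HSF-1 transcriptional activity via heat shock element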
Platelet DG rel = modulates dense granule release in human platelets. human platelet-rich plasma, SFLLRN dense granule ATP release, luminescence. inhibition, %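 (compounds screened at 7.5 µM in platelet-rich plasma)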. AID 1663. 300,000 tested, 0.22% active;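 active means mean replicate score, as percent of positive control, at or above 50; inconclusive means mean below 50 but at least one replicate at or above 50; inactive means mean and every replicate below 50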
HSP90 refold inh = inhibitors of HSP90 luciferase refolding in rabbit reticulocyte lysate; AID 1789; luciferase refolding luminescence, 3 h; inhibition, % at 5.6 µM; 290,000 tested, 0.91% active;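 active means inhibition above the screen-wide mean plus 3 SD, computed separately per campaign, cut at about 16% in these data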;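 further: inhibitors lower the luminescence because luciferase stays unfolded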
Of the large screens only hits and unclear results are named; the others gave an inactive call. Shown are actives, neighbours in structure and some others; about 4.9% of the full set was active somewhere.

Clc1ccc(COn2nnc3ccccc32)c(Cl)c1	HSF1 activator 86
Nc1ccc2cc3[nH]c4cc(N)ccc4c3nc2c1	dFosB act 67 (no result: HSF1 activator, HSF1 inh, Platelet DG rel, HSP90 refold inh)
C/C(=N/NC(=O)c1ccc(C(C)(C)C)cc1)c1ccccn1	none (no result: HSP90 refold inh)
CN(C)CC/C=C1\c2ccccc2Sc2cc(F)c(Cl)cc21	none (no result: HSP90 refold inh)
Cc1cccc(NC(=S)N(CCN(C)C)C(C)c2cccnc2)c1 (stereo not drawn)	HSF1 activator 60
CCN(c1ccccc1)S(=O)(=O)c1ccc(N2CCN(c3ccc(O)cc3)CC2)nc1	none (no result: HSF1 activator, HSF1 inh, Platelet DG rel, HSP90 refold inh)
COc1ccc(N2CCN(C3CCCN(C(=O)C4=C(C)OCCO4)C3)CC2)cc1 (stereo not drawn)	none
CCCc1nc(SCC(=O)Nc2cc(Cl)ccc2OC)c2c(=O)n(C)c(=O)n(C)c2n1	HSF1 inh -63.0 (no result: MPTP inh, dFosB act)
Cc1ccc(/C=N/Nc2cccc3cccnc23)c(O)c1	HSF1 activator 68
COc1cccc(-c2nn(-c3ccccc3)cc2C(=O)O)c1	Platelet DG rel 62
CCOC(=O)c1ccc(N/C=C2/CCCC(C)C2=O)cc1 (stereo not drawn)	none
COc1ccc(/C=C(\CC(=O)O)c2nc3ccccc3s2)cc1O	none
Cc1ccc(NS(=O)(=O)c2cc(NC(=O)c3ccc4c(c3)NC(=O)CS4)ccc2C)c(C)c1	dFosB act inconclusive, HSP90 refold inh 17
Cc1ccc(C(=O)NCCOc2cccc(C)c2)cc1	HSF1 activator 58.7
Cc1ccc(NC(=S)NCc2cccs2)cc1	none
O=C(NCc1ccncc1)C1CCN(S(=O)(=O)c2cccc(C(F)(F)F)c2)CC1	HSF1 inh -53
Cc1ccc(OCC(=O)Nc2c[nH]c(=O)[nH]c2=O)cc1C	HSF1 inh -52
CCN(C[C@H]1N[C@@](CC)(C(=O)OC)[C@H]2C(=O)N(Cc3ccccc3)C(=O)[C@@H]12)S(=O)(=O)c1ccc(C(C)(C)C)cc1	none (no result: HSF1 activator, HSF1 inh, Platelet DG rel, HSP90 refold inh)
Cn1c(=O)[nH]c(=O)c2c1nc(SCC(=O)Nc1ccccc1)n2Cc1ccccc1	dFosB act 54
Cc1cccc(NC(=O)c2cccc(S(=O)(=O)N(C)C3CCCCC3)c2)n1	none (no result: HSF1 activator, dFosB act, HSF1 inh, Platelet DG rel, HSP90 refold inh)
COc1ccc(OC)c(NC(=O)Cc2nn(C)c(=O)c3ccccc23)c1	none
CCc1cc2c(=O)n(C(C)C(=O)OC3CCCCC3)cnc2s1 (stereo not drawn)	HSF1 activator 66
C[C@@H]1CN(C(=O)c2cc(COc3cccc(C(F)(F)F)c3)on2)C[C@H](C)O1	HSF1 activator 94.7
Cc1cc(O)c(NC(=O)c2cc([N+](=O)[O-])ccc2Cl)cc1C	HSF1 activator 100
Cc1cccc(Oc2coc3cc(OC(=O)c4cccs4)ccc3c2=O)c1	HSF1 activator 59
C/C(N)=C(/C#N)C(=O)COC(=O)c1cc(C)n(-c2ccc(F)cc2)c1C	HSF1 activator 84
Cc1ccc(O)c(NC(=O)CSc2ccc(Cl)cc2)c1	HSF1 activator 162
CN(C)/C=C/C(=O)c1ccncc1	none
CCO[C@H]1OC(C(=O)O)=C[C@@H](C(C)(C)C)[C@@H]1CCCO	none (no result: HSP90 refold inh)
O=C(CN(c1ccccc1Cl)S(=O)(=O)c1ccccc1)NC1CC2CCC1C2 (stereo not drawn)	none (no result: HSF1 activator, dFosB act, HSF1 inh, Platelet DG rel, HSP90 refold inh)
Cc1cc(=O)oc2cc(OCC(=O)Nc3ccc(CN4CCOCC4)cc3)ccc12	none
O=C(Nc1ccccc1NC(=O)c1ccccc1F)c1ccccc1F	HSF1 activator 57.5
Cc1ccc(S(=O)(=O)N2CCCCC2)cc1NC(=O)c1ccccc1Cl	none (no result: HSF1 activator, HSF1 inh, Platelet DG rel, HSP90 refold inh)
Cc1ccc(N/N=C2\CS(=O)(=O)N(C)c3ccsc32)cc1	HSF1 activator 88
CC(=O)N1CCN(Cc2cc(=O)oc3cc(C)cc(C)c23)CC1	none (no result: HSF1 activator, dFosB act, HSF1 inh, Platelet DG rel, HSP90 refold inh)
O=C(Cc1ccc([N+](=O)[O-])cc1)OCc1c(F)cccc1Cl	HSF1 activator 56.1
N#Cc1c(-c2ccc3c(c2)OCO3)csc1N	HSF1 inh -81
COc1ccc(-n2c(C)cc(-c3csc(N)n3)c2C)cc1	dFosB act 25
Cn1c(=O)n(C)c2cc(S(=O)(=O)NCc3ccccc3)ccc21	Platelet DG rel 52
CCCn1c(N)c(N(CCOC)C(=O)COC(=O)COc2c(C)cc(C)cc2C)c(=O)[nH]c1=O	none (no result: HSF1 activator, dFosB act, HSF1 inh, Platelet DG rel, HSP90 refold inh)
COc1ccc(-c2cccc(C3CC=CC4C3C(=O)N(Cc3ccccc3)C4c3ccc(OC)c(Cl)c3)c2)cc1 (stereo not drawn)	none (no result: HSP90 refold inh)
O=C(Nc1ccc2oc(-c3ccncc3)nc2c1)c1c(F)c(F)c(F)c(F)c1F	none (no result: HSF1 activator, HSF1 inh, Platelet DG rel)
CN1CCSc2ccc(C(=O)NCc3cccc(F)c3)cc21	none
CN(C)C1CN(Cc2cn(Cc3cccc(C(F)(F)F)c3)nn2)S(=O)(=O)C1 (stereo not drawn)	none (no result: HSF1 activator, dFosB act, HSF1 inh, Platelet DG rel, HSP90 refold inh)
CCc1ccc(N(CC(=O)NCc2ccc(F)cc2)C(=O)c2csnn2)cc1	none
CCOc1ccc(NC(=O)Cn2nnc(-c3ccccc3NC(=O)CC)n2)cc1	none
O=C(COc1ccc(F)c(Cl)c1)c1ccc[nH]1	HSF1 activator 93
O=C(CC(Nc1ccc(F)cc1)C(=O)O)c1ccccc1 (stereo not drawn)	HSF1 activator 56
Cc1cccc(NC(=O)/C(C#N)=C/c2ccccc2O)n1	HSF1 activator 77
O=C(NCCc1ccccc1)C(=O)c1cn(CC(=O)N2CCCC2)c2ccccc12	HSF1 activator 52.4
CCOc1ccc(-n2nnc3c(=O)n(CC(=O)N4CCCc5ccccc54)cnc32)cc1	none
O=C(NNc1ncnc2ccccc12)c1cccc(Cl)c1	HSF1 activator 59.6
O=C(Nc1cc(Cl)cc(Cl)c1)C(NCCO)c1ccccc1 (stereo not drawn)	none
CCC1(c2ccccc2)NC(=O)N(CC(=O)NCc2ccccc2OC)C1=O (stereo not drawn)	HSF1 activator 107
O=C(Nc1ccccc1C(=O)NCc1cccnc1)c1ccc(Cl)cc1Cl	none
CCC(C)C(NC(=O)C(Cc1ccc(O)cc1)NC(=O)OCc1ccccc1)C(=O)OC (stereo not drawn)	none (no result: HSF1 activator, dFosB act, HSF1 inh, Platelet DG rel, HSP90 refold inh)
CC(=O)Nc1ccc2nc(NC(=O)COc3ccccc3C)sc2c1	dFosB act 20.0
C/C(=C\C(=O)c1ccccc1)NCc1ccc(F)cc1	HSF1 activator 65.4
O=C(O)CCc1ccc(-c2ccc(Br)cc2)n1Cc1ccco1	HSF1 activator 116
COc1ccc(/C=N/Nc2nncc3ccccc23)cc1	Platelet DG rel 68.3
COC(=O)CC(NC(=O)c1cccs1)c1ccc(OC)c(OC)c1 (stereo not drawn)	none
CC1c2ccsc2CCN1C(=O)NC(=O)c1ccc(Cl)cc1 (stereo not drawn)	HSF1 activator 71
COc1cc(NC(=O)c2cc(C)nc3ccccc23)cc(OC)c1	HSF1 inh -60
COc1ccc(N/C=C2\C(=O)CCc3c2oc2cc(Cl)c(O)c(Cl)c32)cc1	HSF1 activator 62
Cn1c(/C=C/c2ccccc2)nc2ccccc2c1=O	HSF1 inh -80
CCOc1ccc(NC(=O)CCCNC(=O)Cn2cnc3sc(C)c(C)c3c2=O)cc1	HSF1 inh -64
O=C(CN1CCN(C(=O)CN2C(=O)NC3(CCCC3)C2=O)CC1)Nc1cccc(F)c1	none (no result: HSF1 activator, HSF1 inh, Platelet DG rel, HSP90 refold inh)

Source: PubChem BioAssay
